Bioassay records (PubChem BioAssay)
Rv3671c inh – inhibits the M. tuberculosis serine protease Rv3671c; inhibition, % at 5.96 µM; 320,000 compounds, 0.048% hits; AID 2606; in the data active means inhibition above about 38%;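 further: extracellular domain of Rv3671c used as enzyme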
UGM FP inh – inhibitors of M. tuberculosis UDP-galactopyranose mutase; P9WIQ1; purified UGM, fluorescence polarization probe displacement; inhibition, % at 10 µM; 320,000 compounds, 0.06% hits; AID 504406; in the data active means inhibition above about 10%, passing the limit was not always enough; inconclusive means no clear call, values can overlap the other calls
PriA SSB inh – inhibitors of Klebsiella pneumoniae PriA binding to SSB C-terminal tail. AlphaScreen SSBct-PriA binding, biotinylated peptide. AID 1272365. inhibition, % at 33 µM. 430,000 compounds, 0.6% hits; in the data active means inhibition mostly above about 37%, no sharp cut-off; inactive means mostly below about 20%
GDH-TPI counter – counter-screen for M. tuberculosis FBA inhibitors: GDH-TPI coupled enzymes | inhibition, % at 4.8 µM | GDH-TPI coupled enzyme counterscreen, NADH absorbance | 360,000 compounds, 1.2% hits; in the data active means inhibition above about 30%
Mtb betalactam – beta-lactam sensitization of Mtb H37Rv; inhibition, % at 25 µM; 330,000 compounds, 0.27% hits; M. tuberculosis H37Rv growth with meropenem, percent inhibition; call rule not given here;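 further: growth measured after seven days incubation then overnight dye step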
FBA Mtb inh – Mtb fructose-bisphosphate aldolase inhibition; 360,000 compounds, 2.3% hits; inhibition, % at 1 µM; purified M. tuberculosis FBA, fluorescence read-out; AID 588726; in the data active means inhibition above about 27%
Target sequence (P9WQA3 whole entry, looked up): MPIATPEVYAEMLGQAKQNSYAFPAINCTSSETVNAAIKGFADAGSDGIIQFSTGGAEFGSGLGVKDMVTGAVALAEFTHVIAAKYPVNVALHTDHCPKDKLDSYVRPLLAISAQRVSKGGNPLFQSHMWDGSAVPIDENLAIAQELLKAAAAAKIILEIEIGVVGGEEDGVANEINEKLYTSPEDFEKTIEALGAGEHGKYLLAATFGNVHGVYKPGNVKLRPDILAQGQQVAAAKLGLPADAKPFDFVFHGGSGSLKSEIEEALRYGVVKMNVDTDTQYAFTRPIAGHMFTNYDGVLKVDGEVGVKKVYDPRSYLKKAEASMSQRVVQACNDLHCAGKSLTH
Numbers stand for hits; - = inactive; ? = inconclusive; . = no result given; + = active, no number. Compounds with a hit are over-represented: about 3.2% of the library has one in this group of screens.

SMILES	Rv3671c inh	UGM FP inh	PriA SSB inh	GDH-TPI counter	Mtb betalactam	FBA Mtb inh
C=CCN1N=C(/C=C/c2ccc(C)cc2)CCC1=O	-	-	-	-	-	-
Cc1ccc(-c2nn(-c3ccccc3)cc2C=NNC(=O)c2ccc3c(c2)OCO3)cc1	.	.	-	.	.	.
CC(C)(C)c1csc(NC(=O)c2ccc(N3CCOCC3)c([N+](=O)[O-])c2)n1	.	.	39	.	.	.
CCCOc1ccc(C(=O)N/N=C/c2ccc(-c3ccc(S(=O)(=O)Nc4ncccn4)cc3)o2)cc1	-	-	.	33	.	-
CCN(CC)c1ccc(/C=C2/C(=O)NC(=O)N(CC3CCCO3)C2=O)cc1 (stereo not given)	-	-	-	39.8	-	-
O=S(=O)(c1ccc(F)cc1)c1nc(-c2ccc(F)cc2)oc1NCCN1CCOCC1	.	.	-	-	.	-
COc1cc(/C=C2/NC(=O)N(Cc3ccccc3F)C2=O)cc(OC)c1O	-	-	-	-	-	-
O=C(NCc1cncc(-c2cccs2)c1)c1ccc(F)cc1Cl	.	.	-	.	.	.
O=c1/c(=C/c2ccco2)sc2n1CN(c1cccc(Br)c1)CN=2	-	-	.	38.2	-	-
COc1ccc(OC)c(C=NNC2=NS(=O)(=O)c3ccccc32)c1	.	.	-	.	.	.
COc1ccccc1Nc1c2c(nc3ccc(N)cc13)CCCC2	-	-	53	-	-	-
C/C(=N\Nc1ccc(C(F)(F)F)cn1)c1ccncc1	-	-	.	56	-	-
CC(=O)Nc1ccc2c(CN3C(=O)NC(C)(c4ccc(C)cc4)C3=O)cc(=O)oc2c1 (stereo not given)	-	-	-	-	-	132.0
O=c1ccc2ccc(O[C@@H]3O[C@H](CO)[C@@H](O)[C@H](O)[C@H]3O)c(O)c2o1	-	-	-	-	-	-
O=C(CSC1=NC2(CCCCC2)Nc2ccccc21)Nc1ccc(F)c(Cl)c1	.	.	-	.	.	.
O=C(NC1CCC(Oc2cnccn2)CC1)c1ccc(=O)[nH]c1 (stereo not given)	.	.	-	.	.	.
CN(C)CCCN(C(=O)c1cc2c(ccc3ccccc32)oc1=O)c1nc2cc3c(cc2s1)OCCO3	.	.	66	.	.	.
COc1ccc(-c2ccc(-c3noc(-c4ccccc4C)n3)c(OC)n2)cc1	-	-	-	-	-	-
O=C(c1ccc(Cn2ccnc2)cc1)N1CC(c2nc(-c3cnccn3)no2)C1	.	.	-	.	.	.
c1ccc2c(c1)-c1cccc3c1c-2cc1ccccc13	-	-	.	.	-	.
O=C(N/N=C/c1ccc[nH]1)c1ccc(Cl)cc1	-	-	.	39	-	-
COc1ccc2nc(C)cc(N3CCC(C(N)=O)CC3)c2c1	-	-	-	-	-	-
c1ccc(Nc2ccccn2)cc1	-	-	-	-	-	-
O=C(Nc1nnc(SCc2ccc(F)cc2)s1)c1ccccn1	.	.	78	-	.	-
O=S(=O)(NCC[C@@H](CCO)c1ccccc1)c1cccc2ccccc12	.	.	-	.	.	.
SMILES	Rv3671c inh	UGM FP inh	PriA SSB inh	GDH-TPI counter	Mtb betalactam	FBA Mtb inh
O=S(=O)(c1cccc(-c2cn3cccnc3n2)c1)N1CCOCC1	-	-	-	-	-	+
CC(=O)COc1ccc2c(C)c(C)c(=O)oc2c1	-	-	-	-	-	131
CCCC1Cc2[nH]c(=O)c(C#N)cc2CO1 (stereo not given)	-	-	-	-	-	126
OCCCc1nc2n(n1)C(c1ccccc1Cl)C=C(c1cccs1)N2 (stereo not given)	-	-	-	-	-	55
c1ccc2nc(-c3ccc(N4CCOCC4)cc3)ccc2c1	-	-	-	33	-	-
CCOC(=O)c1cccc(N/C=C(/C#N)S(=O)(=O)c2ccc(Cl)cc2)c1	.	.	-	.	.	.
O=C(CCSc1ccccc1)NCCn1nc(-c2ccncc2)c2c1CCCC2	.	.	-	.	.	.
Cc1nn(C)c(C)c1S(=O)(=O)NCc1ccccc1-c1ccsc1	.	.	-	.	.	.
COc1cc(C(=O)C(=O)c2ccc(O)c(OC)c2)ccc1O	-	-	-	35	-	-
O=C(COc1ccc2c3c(c(=O)oc2c1)CCC3)N1CCCC1	-	-	-	-	-	-
CCCCCC(=O)Nc1ccc2oc(-c3cncc(Br)c3)nc2c1	-	-	-	-	-	-
COCCn1c(C)cc(C(=O)COc2ccc(C)nc2[N+](=O)[O-])c1C	-	-	47	-	-	-
Cc1ccc(O)c(C(=O)c2cnc3c(c2)COc2ccc(C)cc2-3)c1	-	-	39	-	-	-
CC(C(=O)Nc1ccc(-c2cn3ccsc3n2)cc1)n1nc(-c2ccc(F)cc2)ccc1=O (stereo not given)	.	.	-	.	.	.
CCOC(=O)CN1N=C(/C=C/c2ccc(OCC)cc2)CCC1=O	-	-	-	34	-	-
COc1ccc(CC(=O)Nc2cccc(-c3cn4ccsc4n3)c2)cc1	.	.	-	.	.	.
CC(=O)c1ccc(CN)cc1	.	.	-	.	.	.
